Measurements taken from PubChem BioAssay AID2234 (The Scripps Research Institute Molecular Screening Center, 2010).
Hit rate of the full screen: of about 320,000 compounds, about 480 (0.15%) were called active. No stated cut-off is given here; in the data, active means inhibition above about 33%; inactive means the rest. For the sample, actives were picked, then their nearest neighbours and some compounds at random.

What follows are compounds tested against Lytic switch protein BZLF1 (Epstein-Barr virus (strain B95-8)) (UniProt P03206) (assay: Zta-DNA interaction blockers, Epstein-Barr virus – biochemical, fluorescence polarization, single concentration, counter-screen for EBNA-1 inhibitor project, primary screen (AID 2234)). Settings: ZTA-DNA binding, at 11 µM, stronger effect = higher value.
Chain of Lytic switch protein BZLF1 (Epstein-Barr virus (strain B95-8)) (P03206 whole entry, looked up): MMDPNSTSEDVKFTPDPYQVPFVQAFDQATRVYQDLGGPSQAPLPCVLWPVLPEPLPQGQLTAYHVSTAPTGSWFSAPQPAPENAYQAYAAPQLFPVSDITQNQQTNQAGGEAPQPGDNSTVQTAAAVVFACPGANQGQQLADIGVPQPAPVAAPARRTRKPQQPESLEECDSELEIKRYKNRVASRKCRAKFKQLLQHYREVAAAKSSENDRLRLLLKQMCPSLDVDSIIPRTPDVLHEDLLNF
With `CC(=O)c1nc(N2C(=O)C3CC=C(C)CC3C2=O)sc1C` (stereo not drawn) the inhibition was -6.68% (inactive). In the case of `COc1ccc(C2=NN(C(=O)c3ccccc3C(=O)O)C(c3ccccc3O)C2)cc1` (stereo not drawn), the inhibition was -14.4% (inactive). With `COC(=O)C1CCN(C(=O)c2cc(=O)[nH]c3ccccc23)CC1` the inhibition was -3.43% (inactive). For `Cc1ccc(C(=O)NCC(c2cccs2)N(C)C)cc1S(=O)(=O)N1CCOCC1` (stereo not drawn), the inhibition was -3.98% (inactive). With `O=C(Cc1ncc(C(F)(F)F)cc1Cl)Nc1cccc(Br)c1` the inhibition was -13.5% (inactive). For `Cc1oc(-c2ccccc2Cl)[n+]([O-])c1C`, the inhibition was 4.54% (inactive). With `N#CCSc1nc2ccc(N3CCOCC3)cc2c(=O)n1CCc1ccccc1` the inhibition was -10.6% (inactive). For `CCn1c(C)nc2cc(C(=O)NNS(=O)(=O)c3ccc(C)cc3C)ccc21`, the inhibition was -11% (inactive). In the case of `CCc1nn(CCCC(=O)Nc2ccc(C)cc2C)c(=O)c2cc3occc3n12`, the inhibition was -0.14% (inactive). For `CC(C)C(=O)Nc1nnc(SCC(=O)N2C(C)CCCC2C)s1` (stereo not drawn), the inhibition was -5.72% (inactive). For `CN1/C(=c2/s/c(=C3/C(=O)N(c4ccccc4)NC3=Nc3ccccc3)n(C)c2=O)C(C)(C)c2ccccc21`, the inhibition was 7.42% (inactive). In the case of `CCOc1cc(C)c(S(=O)(=O)NCc2ccccn2)cc1C`, the inhibition was 12.5% (inactive). With `COC(=O)c1ccc(CN2CCN(CCCc3ccccc3)C(CCO)C2)cc1` (stereo not drawn) the inhibition was -17.9% (inactive). In the case of `COc1ccc(C(C(=O)NCC2CCCO2)N(C(=O)Cn2nnc3ccccc32)c2ccc(NC(C)=O)cc2)cc1OC` (stereo not drawn), the inhibition was -7.72% (inactive). With `CC(=O)Nc1ccc(NC(=O)C2CCCN2S(=O)(=O)c2cccc(C(F)(F)F)c2)cc1` (stereo not drawn) the inhibition was 17.1% (inactive). With `CCc1c(C)nc(N)n2c(SCC(=O)NC3CCCCC3)nnc12` the inhibition was -21.8% (inactive). With `O=C(NCc1ccccc1CN1CCCC1)c1cccc(S(=O)(=O)Nc2ccc(F)cc2)c1` the inhibition was 3.93% (inactive). With `O=S(=O)(c1cccc(-c2nnc(SC(F)F)n2-c2ccccc2)c1)N1CCCCC1` the inhibition was -1.62% (inactive). With `CCSc1sc(CC)cc1C=O` the inhibition was 3.38% (inactive). In the case of `CC(C)N(C(=O)Cn1cc(S(=O)(=O)CC(=O)N2CCOCC2)c2ccccc21)C(C)C`, the inhibition was -2.48% (inactive). For `CCOc1ccc(S(=O)(=O)Nc2ccncc2)c(C)c1C`, the inhibition was -10.3% (inactive). With `CCc1cc(=O)oc2c(C)c(OCC(=O)N3CC[C@@]4(O)CCCC[C@H]4C3)ccc12` the inhibition was -6.49% (inactive). For `O=C(CCCC(=O)N(CC(=O)NC1CCCC1)Cc1ccccc1Cl)Nc1ccccn1`, the inhibition was 2.7% (inactive). `CC(=O)Nc1c2c(nn1-c1ccc(C)cc1C)CS(=O)C2` (stereo not drawn) was tested, and the inhibition was -22.1% (inactive). In the case of `C=C(Cl)COC(=O)C1C2C=CC(C2)C1C(=O)O` (stereo not drawn), the inhibition was -6.87% (inactive). `CCC1Oc2ccccc2N(CC(=O)NCCCN2CCN(CC)CC2)C1=O` (stereo not drawn) was tested, and the inhibition was -3.45% (inactive). In the case of `C=CCN(C(=O)Nc1ccc2oc(C)nc2c1)c1ccccc1`, the inhibition was 14.4% (inactive). For `O=C(CNS(=O)(=O)c1ccc2ccccc2c1)Nc1ccc(F)c(F)c1F`, the inhibition was 15.3% (inactive). For `Cc1cc(/C=C2\SC(=Nc3ccc(N4CCOCC4)cc3)N(C)C2=O)c(C)n1-c1cccnc1`, the inhibition was -10.5% (inactive). `CCC1CCC/C1=N\NC(=O)c1ccc(Cl)cc1` (stereo not drawn) was tested, and the inhibition was 4.98% (inactive). With `COc1cc(C2/C(=C(\O)c3ccc4c(c3)CC(C)O4)C(=O)C(=O)N2c2nnc(C)s2)cc(OC)c1OC` (stereo not drawn) the inhibition was -16.7% (inactive). In the case of `COc1cc(-c2nnc(Cn3cc(C(F)(F)F)ccc3=O)o2)cc(OC)c1OC`, the inhibition was 5.1% (inactive). `CCCCC(C(=O)NC(C)(C)C)N(Cc1ccccc1)C(=O)c1snc(C(N)=O)c1N` (stereo not drawn) was tested, and the inhibition was -11.4% (inactive). For `O=C(COc1cccc(F)c1)Oc1ccc(C(=O)c2ccccc2)cc1`, the inhibition was 12.6% (inactive). For `CC(C)c1ccc(-c2nn[nH]n2)cc1`, the inhibition was -11.4% (inactive). `Cn1cnc2c1c(=O)n(Cc1c(Cl)cccc1Cl)c(=O)n2C` was tested, and the inhibition was -29.3% (inactive). In the case of `O=C(OCC1O[C@@H](OC(=O)c2cc(O)c(O)c(O)c2)[C@@H](OC(=O)c2cc(O)c(O)c(O)c2)[C@@H](OC(=O)c2cc(O)c(O)c(O)c2)[C@@H]1OC(=O)c1cc(O)c(O)c(O)c1)c1cc(O)c(O)c(O)c1` (stereo partly drawn), the inhibition was 56.7% (active). For `CCN(CC)S(=O)(=O)c1ccc(C(=O)N2CCN(C3=NS(=O)(=O)c4ccccc43)CC2)cc1`, the inhibition was -8.64% (inactive). With `CC1CCCCC1NC(=O)c1cn(C)c2ccc(S(=O)(=O)N3CCOCC3)cc2c1=O` (stereo not drawn) the inhibition was 3.74% (inactive). With `COc1cc(NC(=S)N2CCCC(C)C2)c(OC)cc1Cl` (stereo not drawn) the inhibition was 1.82% (inactive). For `Cc1ccccc1CN1C(=O)c2ccccc2Sc2ccc(C(=O)NCCCN3CCOCC3)cc21`, the inhibition was 5.14% (inactive). `Cc1ccc(S(=O)(=O)NCc2ccc(C(=O)NC3CCC(C)CC3)cc2)cc1` (stereo not drawn) was tested, and the inhibition was 0.09% (inactive). `CCN(CC)c1ccc(C(=O)Nn2c(C)nc3ccccc3c2=O)cc1` was tested, and the inhibition was -9.3% (inactive).
